Data: the supplement of paper PMC10849652
Targets with a hit are over-represented here; the source holds about 7,900 in all. About 0.6% of all pairs of compound and target were hits.

Experiments:
Assay in all cases: log2 fold change, soluble protein after heating vs DMSO (PISA); higher = thermal stabilisation; K562 cells, 10 uM, 30 min; active = over 0.2 and 3.5 SD of the protein, either way, in both replicates (recomputed)
[1] = compound: CC[C@@H]1C(=O)N(C)c2cnc(Nc3ccc(C(=O)NC4CCN(C)CC4)cc3OC)nc2N1C1CCCC1
Procedure, shortened: (§1)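 Soluble protein was defined as the supernatant after 21,000xg for 90 min. It came from K562 cells at 2×10^6 cells/mL given 10 μM compound for 30 min, heated in aliquots for 3 min across 48°C-58°C, pooled, and extracted in PBS with 0.5% NP-40 at 4°C, and was quantified by TMTpro 16plex LC-MS/MS with equalised channel sums. Thermal stability against control samples, from duplicates, is reported as log2 fold change.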

[2] = compound: CC[C@@H]1C(=O)N(C)c2cnc(Nc3ccc(C(=O)N[C@H]4CC[C@H](N5CCN(CC6CC6)CC5)CC4)cc3OC)nc2N1C(C)C [volasertib]
Procedure, shortened: as §1

[3] = compound: CC[C@H](C)N1C=C(C2=C(C=C(C=C21)C3=CN=C(C=C3)N4CCNCC4)C(=O)NCC5=C(C=C(NC5=O)C)C)C
Procedure, shortened: as §1

[4] = compound: CC[C@H](C)[C@@H](C(=O)N[C@@H]([C@@H](C)O)C(=O)N[C@@H](CC(C)C)C(=O)[C@]1(CO1)C)NC(=O)[C@H]([C@@H](C)CC)N(C)C(=O)C [epoxomicin]
Procedure, shortened: as §1

[5] = compound: CCn1c(C(=O)N(C2CC2)C2CC2)cc2c3c(ncn3C)c(Nc3cc(C)n(C)n3)nc21
Procedure, shortened: as §1

[6] = compound: CCn1cc(-c2ccnc3[nH]c(-c4cccc(CN(C)C)c4)cc23)c(-c2ccc(NC(=O)N(C)C)cc2)n1
Procedure, shortened: as §1

[7] = compound: CN(C)CC(=O)Nc1ccc2[nH]c(=O)c3ccccc3c2c1
Procedure, shortened: as §1

[8] = compound: CN(CCOC1=CC=C(C=C1)C[C@H]2C(=O)NC(=O)S2)C3=CC=CC=N3 (racemic) [rosiglitazone]
Procedure, shortened: as §1

[9] = compound: CN1C2=C(C3=C1C(=O)N(N=C3)CC4=CC(=CC=C4)N)SC(=C2)S(=O)C
Procedure, shortened: as §1

[10] = compound: CN1CCC(CNc2ccc3ncc(-c4cccc(OC(F)(F)F)c4)n3n2)CC1
Procedure, shortened: as §1

[11] = compound: CN1CCN(CCOc2cc(OC3CCOCC3)c3c(Nc4c(Cl)ccc5c4OCO5)ncnc3c2)CC1 [saracatinib]
Procedure, shortened: as §1

[12] = compound: CN1CCN(c2nc(C3=C(c4c[nH]c5ccccc45)C(=O)NC3=O)c3ccccc3n2)CC1 [sotrastaurin]
Procedure, shortened: as §1

[13] = compound: CN1CC[C@H](c2c(O)cc(O)c3c(=O)cc(-c4ccccc4Cl)oc23)[C@H](O)C1 [alvocidib]
Procedure, shortened: as §1

[14] = compound: CN1CCc2c(c3ccccc3n2Cc2ccc(C(=O)NO)cc2)C1 [Tubastatin A]
Procedure, shortened: as §1

[15] = compound: CNC(=O)C1=CC=CC=C1NC2=NC(=NC=C2Cl)NC3=C(C=C(C=C3)N4CCOCC4)OC
Procedure, shortened: as §1

[16] = compound: CNC(=O)c1ccc(Nc2ncc(C(F)(F)F)c(NCc3nccnc3N(C)S(C)(=O)=O)n2)cc1 [defactinib]
Procedure, shortened: as §1

[17] = compound: CNCc1ccc(-c2[nH]c3cc(F)cc4c3c2CCNC4=O)cc1 [rucaparib]
Procedure, shortened: as §1

[18] = compound: CNc1nc(-c2ccc3c(N)n[nH]c3c2)cc(N2C[C@@H](C(=O)NC3CCCCC3)CC[C@H]2C)n1
Procedure, shortened: as §1

[19] = compound: COC(=O)N[C@@H](C)CNc1nccc(-c2cn(C(C)C)nc2-c2cc(Cl)cc(NS(C)(=O)=O)c2F)n1 [encorafenib]
Procedure, shortened: as §1

[20] = compound: COC(=O)[C@H](CCSC)NC(=O)C1=C(C=C(C=C1)NC[C@H](CS)N)C2=CC=CC=C2
Procedure, shortened: as §1

Measured: log2 fold change

SLC30A7 (UniProt Q8NEW0)
Chain of UniProt Q8NEW0 (Q8NEW0 whole entry, looked up): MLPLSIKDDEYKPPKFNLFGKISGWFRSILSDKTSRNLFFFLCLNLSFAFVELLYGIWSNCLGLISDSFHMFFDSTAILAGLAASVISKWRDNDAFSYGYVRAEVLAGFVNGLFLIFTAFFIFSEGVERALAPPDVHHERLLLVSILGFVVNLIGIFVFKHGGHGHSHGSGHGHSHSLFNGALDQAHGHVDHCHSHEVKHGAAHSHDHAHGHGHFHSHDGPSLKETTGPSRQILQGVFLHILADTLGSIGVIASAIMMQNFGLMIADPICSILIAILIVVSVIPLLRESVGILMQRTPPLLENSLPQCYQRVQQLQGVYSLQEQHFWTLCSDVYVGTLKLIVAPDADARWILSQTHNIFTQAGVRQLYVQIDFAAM
inactive: [1] 0.016 | [2] -0.074 | [3] -0.041 | [4] -0.034 | [5] -0.007 | [6] 0.032 | [7] 0.014 | [8] 0.053 | [9] -0.05 | [10] 0.091 | [11] 0.077 | [12] 0.101 | [13] -0.105 | [14] -0.107 | [15] 0.016 | [16] -0.051 | [17] 0.02 | [18] -0.026 | [19] 0.059 | [20] 0.029

SRSF6 (UniProt Q13247)
Chain of UniProt Q13247 (Q13247 whole entry, looked up): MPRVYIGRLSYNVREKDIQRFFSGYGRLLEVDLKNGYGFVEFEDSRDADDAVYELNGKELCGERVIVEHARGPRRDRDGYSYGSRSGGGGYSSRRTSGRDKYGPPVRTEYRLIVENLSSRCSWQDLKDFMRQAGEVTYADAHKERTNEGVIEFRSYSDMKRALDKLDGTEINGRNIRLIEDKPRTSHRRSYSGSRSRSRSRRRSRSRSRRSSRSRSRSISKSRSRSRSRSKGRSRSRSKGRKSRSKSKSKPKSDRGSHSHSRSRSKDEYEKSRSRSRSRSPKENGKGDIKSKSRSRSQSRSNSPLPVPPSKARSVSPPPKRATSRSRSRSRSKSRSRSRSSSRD
inactive: [1] 0.011 | [2] 0.174 | [3] 0.116 | [4] -0.181 | [5] -0.004 | [6] 0.028 | [7] -0.08 | [8] -0.043 | [9] 0.207 | [10] 0.315 | [11] 0.032 | [12] 0.031 | [13] 0.054 | [14] 0.092 | [15] -0.331 | [16] 0.032 | [17] 0.227 | [18] -0.113 | [19] 0.096 | [20] 0.018

SYF2 (UniProt O95926)
Chain of UniProt O95926 (O95926 whole entry, looked up): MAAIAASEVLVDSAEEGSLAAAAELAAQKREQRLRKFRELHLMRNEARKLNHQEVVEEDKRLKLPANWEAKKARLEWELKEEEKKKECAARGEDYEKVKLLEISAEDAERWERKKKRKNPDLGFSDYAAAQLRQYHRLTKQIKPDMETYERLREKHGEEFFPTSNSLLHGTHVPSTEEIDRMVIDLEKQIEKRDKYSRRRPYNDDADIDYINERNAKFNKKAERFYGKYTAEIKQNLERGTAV
inactive: [1] 0.196 | [2] 0.174 | [3] -0.096 | [4] 0.129 | [5] -0.01 | [6] 0.068 | [7] -0.044 | [8] -0.017 | [9] 0.039 | [10] 0.187 | [11] -0.028 | [12] -0.041 | [14] -0.016 | [15] -0.086 | [16] 0.286 | [17] 0.029 | [18] -0.14 | [19] -0.062 | [20] 0.038
active: [13] 0.383

SPPL2B (UniProt Q8TCT7)
Chain of UniProt Q8TCT7 (Q8TCT7 whole entry, looked up): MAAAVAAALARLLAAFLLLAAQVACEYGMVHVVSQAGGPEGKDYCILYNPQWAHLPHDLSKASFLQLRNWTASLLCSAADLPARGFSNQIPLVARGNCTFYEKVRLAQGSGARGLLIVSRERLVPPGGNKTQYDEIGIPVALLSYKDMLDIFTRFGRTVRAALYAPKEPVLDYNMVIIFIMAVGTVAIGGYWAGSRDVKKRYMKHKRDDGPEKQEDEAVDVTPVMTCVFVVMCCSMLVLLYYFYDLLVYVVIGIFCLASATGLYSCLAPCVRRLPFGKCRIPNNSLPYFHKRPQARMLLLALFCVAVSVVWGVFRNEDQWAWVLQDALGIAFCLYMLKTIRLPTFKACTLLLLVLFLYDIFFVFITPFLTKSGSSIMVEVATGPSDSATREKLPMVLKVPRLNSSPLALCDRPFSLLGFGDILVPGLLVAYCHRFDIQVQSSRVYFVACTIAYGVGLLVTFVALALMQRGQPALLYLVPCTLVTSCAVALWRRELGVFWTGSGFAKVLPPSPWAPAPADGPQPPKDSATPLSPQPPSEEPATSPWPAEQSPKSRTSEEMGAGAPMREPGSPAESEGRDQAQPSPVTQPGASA
inactive: [1] 0.039 | [2] 0 | [3] -0.003 | [4] -0.076 | [5] -0.004 | [6] 0.028 | [7] 0.035 | [8] -0.022 | [9] 0.033 | [10] -0.228 | [11] -0.009 | [12] 0.074 | [13] -0.02 | [14] -0.031 | [15] 0.026 | [16] -0.014 | [17] -0.036 | [18] -0.06 | [19] 0.029 | [20] 0.069

TIAL1 isoform 2 (UniProt Q01085)
Chain of UniProt Q01085 (Q01085 whole entry, looked up): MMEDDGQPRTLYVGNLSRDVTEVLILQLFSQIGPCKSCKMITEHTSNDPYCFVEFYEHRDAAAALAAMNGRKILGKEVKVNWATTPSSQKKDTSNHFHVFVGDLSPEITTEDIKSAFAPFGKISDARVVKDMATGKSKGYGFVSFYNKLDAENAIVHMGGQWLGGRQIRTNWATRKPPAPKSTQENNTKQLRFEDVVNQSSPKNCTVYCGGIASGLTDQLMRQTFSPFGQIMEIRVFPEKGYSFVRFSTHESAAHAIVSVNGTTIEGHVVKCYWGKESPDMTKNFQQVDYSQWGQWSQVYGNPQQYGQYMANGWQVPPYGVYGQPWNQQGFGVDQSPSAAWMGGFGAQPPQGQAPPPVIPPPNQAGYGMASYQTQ
inactive: [1] 0.042 | [2] -0.042 | [3] 0.006 | [4] 0.001 | [5] 0.01 | [6] 0.026 | [7] -0.056 | [8] -0.019 | [9] -0.063 | [10] -0.03 | [11] 0.015 | [12] 0.025 | [13] 0.036 | [14] -0.052 | [15] -0.019 | [16] 0.077 | [17] 0.066 | [18] -0.042 | [19] -0.034 | [20] -0.014
